PubChem BioAssay
Calls of active or inactive are those of the source. Unless noted, the rule behind the calls is not given here.

Key:
[1] = A549 cell viability effects, profiling panel, calcein-AM fluorescence, 48 h, basal (AID 1162); settings: higher = more signal; note: test concentration not given here
[2] = adipocyte viability effects, profiling panel, cell-based, 3T3-L1 adipocytes, calcein-AM fluorescence, 48 h, basal (AID 1163); settings: 3T3-L1 adipocytes viability, higher = more signal; note: test concentration not given here
[3] = HepG2 cell viability effects, profiling panel, calcein-AM fluorescence, 48 h, basal (AID 1164); settings: higher = more signal; note: test concentration not given here
[4] = MM1S cell viability effects, profiling panel, calcein-AM fluorescence, 48 h, basal (AID 1165); settings: higher = more signal;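 note: viability of MM1S multiple myeloma cells under basal unstimulated conditions; test concentration not given here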
[5] = basal RPMI8226 viability, no added stimulus, profiling panel, cell-based, calcein-AM fluorescence, 48 h, PK04 Diversity Set (AID 1166); settings: RPMI8226 myeloma viability, higher = more signal;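 note: cells grown under basal conditions without added stimulus; test concentration not given here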
[6] = basal HepG2 mitochondrial membrane potential changes, profiling panel, cell-based, JC-1 fluorescence, 24 h, 100 nL compound (AID 1167); settings: higher = more signal; note: test concentration not given here
[7] = basal 3T3-L1 adipocyte mitochondrial potential changes, profiling panel, cell-based, JC-1 fluorescence, 3T3-L1 adipocytes, 24 h, 100 nL compound (AID 1168); settings: JC-1 mitochondrial fluorescence, higher = more signal, called active from +8 up or from −8 down; note: test concentration not given here
[8] = basal RPMI8226 mitochondrial membrane potential changes, profiling panel, cell-based, JC-1 fluorescence, 24 h, 100 nL compound (AID 1169); settings: RPMI8226 myeloma, JC-1 mitochondrial potential fluorescence, higher = more signal; note: test concentration not given here
[9] = basal MM1S mitochondrial membrane potential changes, profiling panel, cell-based, JC-1 fluorescence, 24 h, 100 nL compound (AID 1170); settings: higher = more signal; note: test concentration not given here
[10] = A549 lung cancer cell viability effects, profiling panel, resazurin fluorescence, 24 h, PK04 Diversity Set (AID 1171); settings: higher = more signal, called active from +8 up or from −8 down; note: test concentration not given here
[11] = HepG2 liver cancer cell viability effects, profiling panel, resazurin fluorescence, 24 h, PK04 Diversity Set (AID 1172); settings: higher = more signal; note: test concentration not given here
[12] = basal S. cerevisiae growth modulation, no modifier, primary screen, OD600, strain BY4716, 24 h, basal condition (AID 1173); settings: OD600, 24 h, higher = more signal, called active from +8 up or from −8 down
[13] = MM1S myeloma cell viability, profiling panel, resazurin fluorescence, basal, 24 h, PK04 Diversity Set (AID 1174); settings: higher = more signal, called active from +8 up or from −8 down;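 note: MM1S multiple myeloma cell line; test concentration not given here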
[14] = biological target: Dihydroorotate dehydrogenase (quinone), mitochondrial (Plasmodium falciparum (isolate 3D7)) (UniProt Q08210); assay: PfDHODH enzyme inhibitors, primary screen, biochemical, C-terminal His tag, absorbance 600 nm (AID 1175); settings: DCIP absorbance 600 nm, higher = more signal, called active from +8 up or from −8 down;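 note: recombinant parasite enzyme with a five histidine tag at its C terminus; test concentration not given here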
Chain of Dihydroorotate dehydrogenase (quinone), mitochondrial (Plasmodium falciparum (isolate 3D7)) (Q08210 whole entry, looked up): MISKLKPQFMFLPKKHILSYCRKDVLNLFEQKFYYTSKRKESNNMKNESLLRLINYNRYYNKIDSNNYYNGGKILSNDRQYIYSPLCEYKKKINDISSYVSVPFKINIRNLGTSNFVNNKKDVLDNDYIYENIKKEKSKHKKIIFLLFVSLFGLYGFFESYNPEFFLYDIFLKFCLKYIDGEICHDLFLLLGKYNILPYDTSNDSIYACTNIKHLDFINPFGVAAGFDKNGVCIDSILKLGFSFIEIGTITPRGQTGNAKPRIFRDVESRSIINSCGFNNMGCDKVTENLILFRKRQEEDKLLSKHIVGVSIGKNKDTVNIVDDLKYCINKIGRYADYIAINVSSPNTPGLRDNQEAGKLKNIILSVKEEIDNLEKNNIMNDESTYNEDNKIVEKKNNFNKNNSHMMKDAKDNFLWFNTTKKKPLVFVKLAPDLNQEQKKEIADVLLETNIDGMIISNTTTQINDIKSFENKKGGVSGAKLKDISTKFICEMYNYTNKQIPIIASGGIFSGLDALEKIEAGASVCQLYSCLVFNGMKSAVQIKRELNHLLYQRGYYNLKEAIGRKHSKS

[15] = P. aeruginosa biofilm formation inhibitors, primary screen, strain PAO1, LB-PBS medium, absorbance 600 nm (AID 1176); note: test concentration not given here; settings: P. aeruginosa PAO1 growth/biofilm, A600, 12 h; higher = more signal
[16] = S. cerevisiae RM11-1a growth modifiers, primary screen, strain RM11-1a, OD600, basal, 24 h (AID 1177); settings: OD600, 24 h, higher = more signal, called active from +8 up or from −8 down;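 note: cultures grown under basal conditions with no added stressor; test concentration not given here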
[17] = E. coli acrAB mutant growth effects, primary screen, E. coli filamentation inducers, strain DRC39, OD650, 24 h (AID 1178); settings: higher = more signal, called active from +8 up or from −8 down;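 note: growth measured as culture turbidity by optical density at 650 nm; test concentration not given here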
[18] = E. coli acrAB mutant growth effects, primary screen, E. coli filamentation inducers, strain DRC39, OD650, 48 h (AID 1179);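 note: screen aims at cell division blockers that make cells filament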; settings: E. coli DRC39 delta-acrAB growth, higher = more signal, called active from +8 up or from −8 down
[19] = RPMI8226 myeloma cell viability, profiling panel, resazurin fluorescence, basal, 24 h, PK04 Diversity Set (AID 1180); settings: higher = more signal;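 note: RPMI8826 multiple myeloma cell line at 5000 cells per well; test concentration not given here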
[20] = biological target: E3 ubiquitin-protein ligase XIAP (Homo sapiens) (UniProt P98170); assay: XIAP binders, primary screen, biophysical, small-molecule microarray, fluorescence 635 nm (AID 1181); settings: small-molecule microarray binding, higher = more signal;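 note: score merges 667 nm emission and signal to noise over triplicate slides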
Chain of E3 ubiquitin-protein ligase XIAP (Homo sapiens) (P98170 whole entry, looked up): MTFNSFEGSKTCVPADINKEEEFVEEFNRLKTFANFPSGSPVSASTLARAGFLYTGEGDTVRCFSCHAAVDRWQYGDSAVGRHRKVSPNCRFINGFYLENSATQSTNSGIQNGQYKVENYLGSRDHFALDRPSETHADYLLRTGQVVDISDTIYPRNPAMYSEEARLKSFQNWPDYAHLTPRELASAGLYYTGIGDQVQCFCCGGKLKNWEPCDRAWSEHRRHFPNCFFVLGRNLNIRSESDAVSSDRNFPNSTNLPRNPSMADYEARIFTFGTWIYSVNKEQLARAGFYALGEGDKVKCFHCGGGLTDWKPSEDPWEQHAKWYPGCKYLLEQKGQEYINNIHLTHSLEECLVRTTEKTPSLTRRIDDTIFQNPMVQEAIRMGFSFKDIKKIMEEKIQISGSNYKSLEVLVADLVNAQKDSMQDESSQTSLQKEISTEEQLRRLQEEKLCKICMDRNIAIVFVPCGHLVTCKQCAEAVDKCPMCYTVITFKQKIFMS

Structure (SMILES)	z-score [1]	z-score [2]	z-score [3]	z-score [4]	z-score [5]	z-score [6]	z-score [7]	z-score [8]	z-score [9]	z-score [10]	z-score [11]	z-score [12]	z-score [13]	composite z-score [14]	z-score [15]	z-score [16]	z-score [17]	z-score [18]	z-score [19]	composite z-score [20]
CO[C@H]1O[C@H](CO)[C@@H](OC(=O)c2ccc(Br)cc2)[C@@H]2OC(=O)[C@H](Cc3ccccc3)C/C=C/C[C@@H](Cc3ccccc3)C(=O)O[C@@H]12	1.77	0.863	0.857	-0.389	0.0226	-0.0867	-1.37 (inactive)	0.796	-0.823	-1 (inactive)	0.722	-2.04 (inactive)	-1.33 (inactive)	-0.854 (inactive)	-0.124 (inactive)	-1.42 (inactive)	1.74 (inactive)	2.16 (inactive)	0.425	0.154
Cc1ccc(C(C)CC(O)C2C=CC3C(=O)N(c4ccccc4)C(=O)C3N2Nc2ccc(C#N)cc2)o1 (stereo not given)	0.491	-0.0968	0.459	-3.7	-0.355	0.175	-0.155 (inactive)	-1.05	-1.2	-1.17 (inactive)	-0.793	-17.1 (active)	-3.76 (inactive)	-1.79 (inactive)	0.0616 (inactive)	-20.8 (active)	0.431 (inactive)	1.14 (inactive)	-5.62	0.0204
C=C(COC)C(=O)CC[C@H](OC(C)=O)c1ccc(OCCO)cc1	-0.522	1.72	-0.974	-2.6	-0.887	0.692	-0.213 (inactive)	-0.0964	1.3	0.0933 (inactive)	-0.429	-0.408 (inactive)	-0.267 (inactive)	-0.998 (inactive)	-0.116 (inactive)	-0.83 (inactive)	-0.238 (inactive)	0.53 (inactive)	-0.873	-0.326
[N-]=[N+]=NCc1ccccc1[C@@H]1OC(c2ccc(OCCCO)cc2)=N[C@]1(Cc1ccccc1N=[N+]=[N-])C(=O)NCCN1CCOCC1	0.0239	0.727	0.695	-1.17	-1.09	0.988	0.564 (inactive)	-0.96	-0.212	0.162 (inactive)	-0.591	-2.33 (inactive)	0.0903 (inactive)	-0.549 (inactive)	0.385 (inactive)	-0.186 (inactive)	0.191 (inactive)	-0.215 (inactive)	-0.846	-0.0826
CCCCCCCCCCC(O)C1C=CC2C(=O)N(c3ccccc3)C(=O)C2N1Nc1ccccc1F (stereo not given)	0.059	-0.849	-0.016	-0.598	-0.105	-0.777	-0.45 (inactive)	-0.415	-0.193	0.162 (inactive)	0.0366	0.864 (inactive)	-0.361 (inactive)	0.742 (inactive)	0.819 (inactive)	0.719 (inactive)	-0.717 (inactive)	0.555 (inactive)	-0.335	0.174
NC(=O)[C@H]1[C@@H]2C(=O)O[C@@H](c3ccccc3)[C@@H](c3ccccc3)N2[C@@H](c2ccc(O)cc2)[C@]12C(=O)Nc1ccc(C#CC3=CCCCC3)cc12	-1.8	0.741	-3.91	-3.33	-4.54	-3.68	-2.09 (inactive)	-1.16	-1.32	-0.3 (inactive)	-0.111	0.137 (inactive)	-2.5 (inactive)	-0.146 (inactive)	-0.144 (inactive)	1.76 (inactive)	-0.466 (inactive)	-0.51 (inactive)	-4.76	-0.0773
COc1ccc([Si](C)(C)[C@@H]2[C@@H](CC(=O)N3Cc4ccccc4C[C@H]3CO)O[C@]3(C(=O)N(Cc4ccc(N5CCC5=O)cc4)c4ccccc43)[C@H]2C)cc1	-0.167	0.233	0.437	-0.0069	-1.76	1.13	1.37 (inactive)	-0.553	-0.502	-0.61 (inactive)	0.353	0.457 (inactive)	-0.736 (inactive)	-3 (inactive)	1.45 (inactive)	2.01 (inactive)	0.7 (inactive)	0.613 (inactive)	-0.536	0.177
O=c1cccc(-c2ccc(F)cc2)o1	-0.562	0.616	-0.606	-0.0871	-0.913	0.0366	0.5 (inactive)	0.036	-0.0644	-0.0964 (inactive)	0.0278	-0.576 (inactive)	0.306 (inactive)	-0.555 (inactive)	-0.088 (inactive)	0.18 (inactive)	-0.561 (inactive)	-0.165 (inactive)	-0.739	-0.167
COc1ccc(C(=O)Nc2cccc(CN3C(=O)[C@@]4(O[C@@H](CC(=O)N(CCO)Cc5ccccc5)[C@H]([Si](C)(C)c5ccc(OC)cc5)[C@H]4C)c4ccccc43)c2)cc1	-0.269	1.36	-1.39	-0.696	-4.07	0.672	2.67 (inactive)	-0.865	-0.789	-2.23 (inactive)	-0.0246	0.062 (inactive)	-2.3 (inactive)	-2.25 (inactive)	0.711 (inactive)	0.621 (inactive)	0.289 (inactive)	0.45 (inactive)	-2.67	-0.0365
CN(C)CCCCNC(=O)[C@H]1C[C@H]2C(=O)N[C@@H](CCCC[N+](C)(C)C)C(=O)N2[C@H]1c1ccc(O)cc1	-0.0568	0.29	-0.172	-0.178	0.733	-0.445	-0.763 (inactive)	-0.101	-0.203	0.625 (inactive)	0.351	-0.0503 (inactive)	1.4 (inactive)	-0.308 (inactive)	-1.16 (inactive)	-1.11 (inactive)	0.494 (inactive)	0.56 (inactive)	0.643	-0.0599
COCC(=C=CC[C@@H](O)c1cccc(OCCO)c1)CCO	0.611	0.314	0.356	0.55	-0.0681	0.00786	0.176 (inactive)	1.15	-0.447	0.0444 (inactive)	-0.161	-0.773 (inactive)	-0.0845 (inactive)	-2.07 (inactive)	-0.59 (inactive)	-0.357 (inactive)	0.583 (inactive)	0.464 (inactive)	-0.0794	-0.241
COCCOC(=O)N1C(=O)[C@@]2(c3cc(C#CCC(C(=O)OC)C(=O)OC)ccc31)[C@H](c1ccc(O)cc1)N1[C@H](c3ccccc3)[C@H](c3ccccc3)OC(=O)[C@H]1[C@@H]2C(=O)NC[C@H](O)c1ccccc1	-0.61	0.0453	-0.0754	-1.92	-4.3	-0.689	-1.16 (inactive)	-1.08	-0.91	0.691 (inactive)	1.78	-0.149 (inactive)	0.6 (inactive)	0.407 (inactive)	-0.489 (inactive)	0.592 (inactive)	0.416 (inactive)	-0.228 (inactive)	-2.51	-0.187
COC(=O)c1c2oc(c1C(=O)OC)C(=O)N1CCC[C@H]1Cn1nncc1CN(Cc1ccccc1)C(=O)N[C@H](CO)CC2	-0.0989	-0.723	0.436	0.829	0.394	0.488	0.172 (inactive)	-0.136	-0.882	0.744 (inactive)	0.744	-3.62 (inactive)	-0.0795 (inactive)	0.453 (inactive)	-0.0513 (inactive)	0.738 (inactive)	0.663 (inactive)	0.836 (inactive)	0.343	-0.0832
C=CCC(OC(C)=O)[C@@H]1[C@@H](N(Cc2ccc(-c3cccc(C(F)(F)F)c3)o2)C(=O)Cc2ccc(OC)cc2)c2cc(OCCCO)ccc2N1C(=O)Cc1ccc2ccccc2c1 (stereo not given in full)	0.553	1.78	0.73	-0.499	-1.14	1.94	-0.3 (inactive)	0.114	0.296	-0.674 (inactive)	-0.43	-0.753 (inactive)	0.0919 (inactive)	1.02 (inactive)	-0.628 (inactive)	0.132 (inactive)	0.532 (inactive)	0.279 (inactive)	-0.224	-0.0286
CCN(CC)c1ccc(N2CC=CC34O[C@@H]5C=CCCOC(=O)C5[C@H]3C(=O)N(CCO)[C@@H]4C2=O)cc1 (stereo not given in full)	-0.126	1.11	-0.618	0.766	-0.073	-0.178	0.0903 (inactive)	0.277	0.639	-0.0198 (inactive)	0.0656	-0.371 (inactive)	-0.281 (inactive)	-1.3 (inactive)	0.469 (inactive)	-0.106 (inactive)	0.449 (inactive)	0.2 (inactive)	0.553	0.0074
COc1cc(NN2C(C(O)c3cc(OC)c(OC)c(OC)c3)C=CC3C(=O)N(c4ccccc4)C(=O)C32)cc(OC)c1OC (stereo not given)	-0.94	0.641	-0.455	-0.881	-0.373	-0.132	-0.768 (inactive)	-0.286	-0.755	-1.11 (inactive)	-1.95	0.585 (inactive)	-1.19 (inactive)	-1.42 (inactive)	0.366 (inactive)	-0.147 (inactive)	-0.585 (inactive)	-0.511 (inactive)	-1.71	0.074
COC(=O)C(CC#Cc1ccc2c(c1)[C@]1(C(=O)N2)[C@H](c2ccc(OCCO)cc2)N2[C@H](c3ccccc3)[C@H](c3ccccc3)OC(=O)[C@H]2[C@@H]1C(=O)N1CCN(c2ncccn2)CC1)C(=O)OC	-0.824	-0.661	0.228	-0.966	-3.72	-1.01	0.525 (inactive)	-1	-1.55	0.352 (inactive)	-0.175	1.96 (inactive)	-0.382 (inactive)	-6.39 (inactive)	3.09 (inactive)	1.79 (inactive)	0.452 (inactive)	0.152 (inactive)	-2.63	0.0651
